The nature of test [1]: qHTS profiling for inhibitors of Plasmodium falciparum proliferation (AID 504749). Further: nearly all actives have a fitted effect of over 60% in size.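 On activity, negative = inhibition: 0% = DMSO vehicle and full inhibition = artemisinin control.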 The following applies: P. falciparum in erythrocytes, SYBR Green DNA, 72 h. An outline of the steps: (§1)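 Readout was DNA-dye fluorescence from lysed cultures, ex 485/em 535 nm. Parasitized red cells had grown 72 h with compound; data scaled between 0.29 uM artemisinin and DMSO wells and corrected using vehicle-only plates.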
A general note: In qHTS, concentration-response curves come from the screen itself.

The subject of another test is 3D7. The description is as above. The following applies: P. falciparum in erythrocytes, SYBR Green DNA, 72 h; series mostly up to 28.7 µM. An outline of the steps: as §1
A further test concerns AA1029. The description is as above. The following applies: P. falciparum in erythrocytes, SYBR Green DNA, 72 h; series mostly up to 28.7 µM. An outline of the steps:
as §1

For a further test, the system named is AS120. The description is as above. The following applies: P. falciparum in erythrocytes, SYBR Green DNA, 72 h; series mostly up to 28.7 µM. An outline of the steps: as §1
For the next test, the system named is ATS189. The test is described as above. The following applies: P. falciparum in erythrocytes, SYBR Green DNA, 72 h; series mostly up to 28.7 µM. An outline of the steps:
as §1

For another test, the system named is C2A. The description is as above. The following applies: P. falciparum in erythrocytes, SYBR Green DNA, 72 h; series mostly up to 28.7 µM. An outline of the steps:
as §1

The next test deals with CP191. The description is as above. The following applies: P. falciparum in erythrocytes, SYBR Green DNA, 72 h; series mostly up to 28.7 µM. An outline of the steps: as §1
The subject of a further test is CP215. Described as above. The following applies: P. falciparum in erythrocytes, SYBR Green DNA, 72 h; series mostly up to 28.7 µM. An outline of the steps:
as §1

Another test relates to CP217. Described as above. The following applies: P. falciparum in erythrocytes, SYBR Green DNA, 72 h; series mostly up to 28.7 µM. An outline of the steps:
as §1

A further test deals with CP238. The description is as above. The following applies: P. falciparum in erythrocytes, SYBR Green DNA, 72 h; series mostly up to 28.7 µM. An outline of the steps: as §1
The subject of another test is CP247. The test is described as above. The following applies: P. falciparum in erythrocytes, SYBR Green DNA, 72 h; series mostly up to 28.7 µM. An outline of the steps: as §1
The next test concerns CP252. The test is described as above. The following applies: P. falciparum in erythrocytes, SYBR Green DNA, 72 h; series mostly up to 28.7 µM. An outline of the steps:
as §1

For a further test, the system named is CP256. The test is described as above. The following applies: P. falciparum in erythrocytes, SYBR Green DNA, 72 h; series mostly up to 28.7 µM. An outline of the steps:
as §1

The next test concerns CP286. Described as above. The following applies: P. falciparum in erythrocytes, SYBR Green DNA, 72 h; series mostly up to 28.7 µM. An outline of the steps: as §1
The test system of a further test is CP291. The description is as above. The following applies: P. falciparum in erythrocytes, SYBR Green DNA, 72 h; series mostly up to 28.7 µM. An outline of the steps: as §1
Another test relates to CP325. Described as above. The following applies: P. falciparum in erythrocytes, SYBR Green DNA, 72 h; series mostly up to 28.7 µM. An outline of the steps:
as §1

The next test has as its system HB3. The description is as above. The following applies: P. falciparum in erythrocytes, SYBR Green DNA, 72 h; series mostly up to 28.7 µM. An outline of the steps:
as §1

[2] abbreviates: at 28.7 µM (top of the series), parasite line A.
[3] abbreviates: at 28.7 µM (top of the series), parasite line B.

Inconclusive results are not listed. Unmarked numbers belong to inactive results. The source made the active and inactive calls. The call rests on the fitted dose curve; in most records, active means well fitted inhibition curve with a large enough effect; inconclusive means small, poorly fitted or top-dose-only effect; inactive means flat fitted curve, though single readings scatter.
Potency means the concentration at half of the fitted maximal effect.

As for `CCCC(C)C1(CC)C(=O)NC(=S)NC1=O` (configuration not stated), the activity, negative = inhibition in test [1] (setting [2]) was 0.271%; in test [1] (setting [3]), 18%. The Potency result in the test with 3D7, in the test on AA1029, in the test on AS120, with ATS189, in the test on C2A and in the test on CP191 was “inactive” throughout. For the same molecule, the Potency result with CP215, with CP217, with CP238, in the test on CP247, in the test with CP252 and in the test with CP256 was “inactive” throughout. For the same molecule, the Potency entry with CP286, with CP291, with CP325 and in the test with HB3 was “inactive” each time.

Regarding `CC(CO)NC(=O)C1C=C2c3cccc4[nH]cc(c34)CC2N(C)C1` (configuration not stated), the values for the activity, negative = inhibition in [1] (setting [2]) and in test [1] (setting [3]) were -10.6% and -8.5%, respectively. In addition, the Potency entry in the test with 3D7, with AA1029, in the test with AS120, in the test on ATS189, in the test on C2A and in the test on CP191 was “inactive” throughout. The Potency entry in the test on CP215, in the test on CP217, with CP238, in the test with CP247, in the test on CP252 and in the test on CP256 was “inactive” throughout. The Potency result in the test on CP286, with CP291, with CP325 and with HB3 was “inactive” throughout.

Turning to `C[C@@H]1CC[C@H]2[C@@H](C)C(=O)O[C@@H]3OC4(C)CC[C@@H]1C32OO4` (some centres not stated), the Potency in [1] (parasite line A) is 7.9 nM (active); in test [1] (parasite line B), 7.1 nM (active); with 3D7 it was 7.9 nM (active); in the test on AA1029, 11.2 nM (active); in the test on AS120 it was 7.1 nM (active); in the test on ATS189 it was 8.9 nM (active). Moreover, the Potency was 11.2 nM (active) with C2A; 7.1 nM (active) in the test with CP191; 13.5 nM (active) in the test on CP215; 10 nM (active) in the test on CP217; 10 nM (active) in the test on CP238; 10 nM (active) in the test on CP247. For the same molecule, the Potency in the test with CP252 was 10 nM (active); with CP256 it was 10 nM (active); in the test on CP286 it was 7.1 nM (active); in the test with CP291, 10.7 nM (active); in the test with CP325, 15.1 nM (active); in the test with HB3, 8.9 nM (active).

`C#CC1(O)C=CC2C3CCC4=CC(=O)CCC4C3CCC21CC` (configuration not stated): the Potency result in the test with AS120, with ATS189, with C2A, in the test on CP217, in the test with CP238 and in the test with CP252 was “inactive” each time. Moreover, the Potency is 5010 nM (active) with CP191; 9530 nM (active) in the test with CP215; 6310 nM (active) in the test on CP247; 15100 nM (active) in the test on CP291; 12000 nM (active) in the test with CP325; 10000 nM (active) with HB3.

`NC(Cc1ccc(Oc2cc(I)c(O)c(I)c2)c(I)c1)C(=O)O` (configuration not stated): the activity, negative = inhibition in test [1] (setting [2]) was 8.09%; in test [1] (setting [3]) it was -0.518%. Further, the Potency result in the test on 3D7, in the test on AA1029, in the test with AS120, with ATS189, in the test with C2A and with CP191 was “inactive” each time. The Potency entry in the test on CP215, with CP217, in the test with CP238, with CP252, in the test with CP256 and in the test with CP286 was “inactive” each time. The Potency result with CP291, in the test with CP325 and with HB3 was “inactive” throughout.

As for `COC(C(=O)C(O)C(C)O)C1Cc2cc3cc(OC4CC(OC5CC(O)C(OC)C(C)O5)C(OC(C)=O)C(C)O4)c(C)c(O)c3c(O)c2C(=O)C1OC1CC(OC2CC(OC3CC(C)(O)C(OC(C)=O)C(C)O3)C(O)C(C)O2)C(O)C(C)O1` (configuration not stated), the Potency was 708 nM (active) in test [1] (parasite line A); 1410 nM (active) in [1] (parasite line B); 631 nM (active) with 3D7; 794 nM (active) in the test with AA1029; 794 nM (active) in the test with AS120; 1410 nM (active) with ATS189. For the same molecule, the Potency in the test on C2A is 1780 nM (active); in the test with CP191, 1780 nM (active); in the test with CP215, 4260 nM (active); with CP217, 1780 nM (active); in the test with CP238, 1260 nM (active); in the test with CP247, 1780 nM (active). Further, the Potency in the test with CP252 was 2000 nM (active); with CP256, 2510 nM (active); with CP286, 100 nM (active); in the test on CP291, 2130 nM (active); with CP325 it was 3380 nM (active); in the test with HB3, 355 nM (active).

With `CCOC(=O)/C=C(C)/C=C/CC(C)CCCC(C)C` (configuration not stated), the results for the activity, negative = inhibition in test [1] (setting [2]) and in [1] (setting [3]) were -0.0375% and 8.06%, respectively. The Potency result with 3D7, in the test with AA1029, in the test on AS120, in the test with ATS189, in the test with C2A and with CP191 was “inactive” in each case. Further, the Potency result in the test on CP215, with CP217, with CP238, in the test with CP247, in the test with CP252 and in the test on CP256 was “inactive” throughout. Also, the Potency result with CP286, with CP291, with CP325 and with HB3 was “inactive” throughout.

In the case of `CC1(C)S[C@@H]2[C@H](N)C(=O)N2C1C(=O)O` (some centres not stated), the activity, negative = inhibition in test [1] (at 12.8 µM (top of the series), parasite line A) was 15.1%; in test [1] (at 12.8 µM (top of the series), parasite line B), 13.6%. Further, the Potency result in the test on 3D7, in the test with AA1029, in the test with AS120, with ATS189, with C2A and in the test on CP191 was “inactive” throughout. Further, the Potency result with CP215, in the test with CP217, in the test on CP238, in the test on CP247, in the test with CP252 and in the test on CP256 was “inactive” each time. Besides, the Potency entry with CP286, in the test with CP291, in the test on CP325 and in the test with HB3 was “inactive” throughout.

Turning to `CCCCCCC(=O)O[C@H]1CC[C@H]2[C@@H]3CCC4CC(=O)C=C(C)[C@]4(C)[C@H]3CC[C@]12C` (some centres not stated), the activity, negative = inhibition in test [1] (setting [2]) was -7.1%; in test [1] (setting [3]), -5.28%. The Potency in the test on 3D7, in the test with CP286 and in the test with HB3 was 11200 nM (active) throughout. Besides, the Potency result in the test with AA1029, in the test with AS120, with ATS189, in the test on C2A, with CP191 and in the test with CP215 was “inactive” in each case. The Potency result in the test with CP217, with CP238, in the test with CP247, in the test on CP252, in the test with CP256 and in the test with CP291 was “inactive” throughout. For the same molecule, in the test with CP325, the Potency entry was “inactive”.

Consider `C=C1CC2C(CC[C@]3(C)C(=O)CCC23)[C@]2(C)C=CC(=O)C=C12` (some centres not stated), for which the activity, negative = inhibition in test [1] (setting [3]) was 0.0393%. Further, the Potency entry with 3D7, in the test on AA1029, with AS120, with ATS189, in the test with C2A and in the test on CP191 was “inactive” in each case. Moreover, the Potency entry in the test with CP215, with CP217, with CP238, in the test on CP247, with CP252 and in the test on CP256 was “inactive” in each case. Further, the Potency result with CP286, in the test with CP291, with CP325 and in the test on HB3 was “inactive” throughout.
